# Test results from the supplement of paper PMC10646978.
# ± gives the standard deviation.
# Tests used:
# Settings in all cases: modulator concentration 10 µM
# [1] = system: RAW-Dual (murine macrophage reporter line); assay: NF-kB reporter (SEAP) activity fold change vs agonist alone; higher = enhanced NF-kB activity
# Summary of the method: (§1)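 Compound reached 10 μM final in each well by pin transfer, onto RAW-Dual murine macrophage reporter cells seeded at 50 000 per well in 384-well plates. After 1 hour at 37 °C, the cells were stimulated overnight with a PRR agonist. SEAP in the supernatant was read with QUANTI-Blue at 620 nm absorbance for NF-κB, and Lucia luciferase was read with QUANTI-Luc luminescence for IRF. Each signal was turned into fold change against the mean agonist-only control on the same plate, and two replicate plates were averaged with propagated errors.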
# [2] = system: RAW-Dual (murine macrophage reporter line); assay: IRF reporter (Lucia luciferase) activity fold change vs agonist alone; higher = enhanced IRF activity
# Summary of the method: as §1
# [3] = system: RAW-Dual (murine macrophage reporter line); assay: viability score (confluency relative to resting cells, overnight) (fraction); higher = more viable, active = viable (0.7 or more)
# Summary of the method: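 RAW-Dual macrophages in 384-well plates were exposed overnight to compound at 10 μM final. Confluency was imaged with IncuCyte, and two confluency masks were generated with IncuCyte software over all imaged wells. The viability score is confluency expressed relative to resting cells. Compounds were called viable if both masks exceeded 70% of resting cells.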
# [4] = agonist: CpG ODN 1826 0.5 ug/mL
SMILES,"NF-kB reporter [1, 4]",NF-kB reporter ([1]; agonist: LPS 0.1 ug/mL),NF-kB reporter ([1]; agonist: MPLA […]),IRF reporter ([2]; agonist: 3'3'-cGAMP 10 ug/mL),IRF reporter ([2]; agonist: LPS 0.1 ug/mL),IRF reporter ([2]; agonist: MPLA […]),viability score [3]
Cc1ccc(C(=O)c2cc(O)c(O)c([N+](=O)[O-])c2)cc1,0.889 ± 0.078,1.09 ± 0.056,1.07 ± 0.049,0.871 ± 0.048,0.917 ± 0.081,0.946 ± 0.075,0.995 (active)
O=C(O)c1nn(-c2ccccc2)c(=O)c2ccccc12,1.12 ± 0.13,1.1 ± 0.099,1.03 ± 0.027,0.955 ± 0.034,0.953 ± 0.086,0.953 ± 0.26,1 (active)
O=C(NCC1(O)CCc2ccccc2C1)Nc1ccccc1C(F)(F)F (stereo unspecified),0.914 ± 0.18,1.02 ± 0.11,1.18 ± 0.074,0.973 ± 0.05,1.17 ± 0.2,1.31 ± 0.42,0.908 (active)
COC(C)(CNC(=O)CSc1ccc(F)cc1)c1cccc(Cl)c1 (stereo unspecified),1.11 ± 0.4,1.07 ± 0.11,1.01 ± 0.074,0.973 ± 0.082,0.992 ± 0.13,1.12 ± 0.32,0.987 (active)
CN(C)CC/C=C1/c2ccccc2Sc2ccc(Cl)cc21,0.942 ± 0.058,1.02 ± 0.085,1.08 ± 0.078,0.925 ± 0.043,1.08 ± 0.19,1.23 ± 0.38,1.02 (active)
CC(CN1c2ccccc2Sc2cccnc21)N(C)C.Cl (stereo unspecified),0.968 ± 0.075,0.926 ± 0.11,1.07 ± 0.042,1.03 ± 0.099,0.935 ± 0.14,0.921 ± 0.16,1 (active)
CN1CCN(C(c2ccccc2)c2ccccc2)CC1.Cl.Cl,0.727 ± 0.12,0.833 ± 0.21,0.89 ± 0.05,0.701 ± 0.023,1.25 ± 0.29,1.03 ± 0.084,0.985 (active)
O=C(Nc1cc(C(F)(F)F)cc(C(F)(F)F)c1)c1ccco1,0.816 ± 0.11,1.07 ± 0.061,1.02 ± 0.072,0.715 ± 0.019,1.07 ± 0.23,0.89 ± 0.15,1.01 (active)
CCN(CC)c1ccc(C=NNC(=O)c2ccccc2I)c(O)c1,1.35 ± 0.13,0.997 ± 0.069,1.26 ± 0.076,0.436 ± 0.036,1.08 ± 0.11,1.09 ± 0.13,0.926 (active)
O=C(CCC(=O)OCC(=O)c1cccs1)Nc1ccc(Oc2ccccc2)cc1,0.756 ± 0.064,0.842 ± 0.054,1.04 ± 0.12,0.995 ± 0.05,1.22 ± 0.085,1.38 ± 0.13,1 (active)
O=c1ccc2cc(O)c(O)cc2o1,1.34 ± 0.34,0.878 ± 0.044,1.03 ± 0.16,0.736 ± 0.026,1.34 ± 0.2,1.2 ± 0.12,0.986 (active)
O=C(Cc1ccc(F)cc1)NCC1CCCN1c1ccccc1 (stereo unspecified),1.21 ± 0.11,1.1 ± 0.083,1.09 ± 0.029,0.677 ± 0.043,1.12 ± 0.077,0.893 ± 0.13,0.992 (active)
O=C1NC(=O)C(=Cc2ccc(F)cc2)S1,0.667 ± 0.052,0.951 ± 0.062,0.91 ± 0.032,0.773 ± 0.16,1.02 ± 0.089,1.02 ± 0.16,0.988 (active)
